Experimental findings from PubChem BioAssay are described below.

Unmarked numbers belong to inactive results. For some assays here: Potency and affinity values are given separately. The list shows a part of the results. The source made the active and inactive calls.

Assay [1] deals with TRPC4 beta (transient receptor potential cation channel C4), mouse. Description: activators of mouse TRPC4 channel, confirmation, cell-based, Fluo4 calcium, HEK293 TRPC4beta/mu-opioid, duplicates, 10 µM (AID 2426;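 active = fluorescence ratio normalized to control raised more than 50% in primary screen plus both repeat runs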). Particulars: Fluo4 calcium fluorescence, at 10 µM; hits give high values.
The test system of assay [2] is transient receptor potential cation channel C4 beta (TRPC4), mouse. Description: activators of mouse TRPC4 channel, confirmation, cell-based, second round, Fluo4, HEK293 TRPC4beta/mu-opioid, 1 µM (AID 2461;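 active = primary screen active and over 50% activation in each of two duplicate runs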). Conditions: Fluo4 calcium fluorescence, at 1 µM; hits give high values.
The test system of assay [3] is TRPC4 (transient receptor potential cation channel C4 beta), mouse. Put plainly: positive allosteric modulators of mouse TRPC4, confirmation, cell-based, second round, Fluo-4, HEK293 TRPC4beta/mu-opioid, 1 µM (AID 2554;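 active = primary screen hit whose fluorescence ratio, in both repeats, exceeds the weak agonist control mean by 3 SD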). Conditions: DAMGO EC20, Fluo-4 calcium flux, at 1 µM; hits give high values.
Assay [4] relates to TRPC4 beta (transient receptor potential cation channel C4), mouse. Put plainly: positive allosteric modulators of mouse TRPC4, confirmation, cell-based, Fluo-4, HEK293 TRPC4beta/mu-opioid (AID 2555;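 active = primary screen hit whose calcium fluorescence ratio, in both repeats, exceeds the weak agonist control mean by 3 SD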). Conditions: DAMGO EC20, Fluo-4 calcium flux, at 10 µM; hits give high values. A general note: A change in cytosolic calcium serves as a functional read-out for many receptors and channels.

The target of assay [5] is Short transient receptor potential channel 4 (Mus musculus) (UniProt Q9QUQ5). Description: inhibitors of mouse TRPC4 channel, confirmation, cell-based, Fluo4, HEK293 TRPC4beta/mu-opioid (AID 2636;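 active = calcium signal cut by more than 3 SD below the full-agonist control yet still positive, in both repeats and the earlier primary screen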). Particulars: DAMGO, Fluo4 calcium flux, at 10 µM; hits give high values.
Sequence of Short transient receptor potential channel 4 (Mus musculus) (Q9QUQ5 whole entry, looked up): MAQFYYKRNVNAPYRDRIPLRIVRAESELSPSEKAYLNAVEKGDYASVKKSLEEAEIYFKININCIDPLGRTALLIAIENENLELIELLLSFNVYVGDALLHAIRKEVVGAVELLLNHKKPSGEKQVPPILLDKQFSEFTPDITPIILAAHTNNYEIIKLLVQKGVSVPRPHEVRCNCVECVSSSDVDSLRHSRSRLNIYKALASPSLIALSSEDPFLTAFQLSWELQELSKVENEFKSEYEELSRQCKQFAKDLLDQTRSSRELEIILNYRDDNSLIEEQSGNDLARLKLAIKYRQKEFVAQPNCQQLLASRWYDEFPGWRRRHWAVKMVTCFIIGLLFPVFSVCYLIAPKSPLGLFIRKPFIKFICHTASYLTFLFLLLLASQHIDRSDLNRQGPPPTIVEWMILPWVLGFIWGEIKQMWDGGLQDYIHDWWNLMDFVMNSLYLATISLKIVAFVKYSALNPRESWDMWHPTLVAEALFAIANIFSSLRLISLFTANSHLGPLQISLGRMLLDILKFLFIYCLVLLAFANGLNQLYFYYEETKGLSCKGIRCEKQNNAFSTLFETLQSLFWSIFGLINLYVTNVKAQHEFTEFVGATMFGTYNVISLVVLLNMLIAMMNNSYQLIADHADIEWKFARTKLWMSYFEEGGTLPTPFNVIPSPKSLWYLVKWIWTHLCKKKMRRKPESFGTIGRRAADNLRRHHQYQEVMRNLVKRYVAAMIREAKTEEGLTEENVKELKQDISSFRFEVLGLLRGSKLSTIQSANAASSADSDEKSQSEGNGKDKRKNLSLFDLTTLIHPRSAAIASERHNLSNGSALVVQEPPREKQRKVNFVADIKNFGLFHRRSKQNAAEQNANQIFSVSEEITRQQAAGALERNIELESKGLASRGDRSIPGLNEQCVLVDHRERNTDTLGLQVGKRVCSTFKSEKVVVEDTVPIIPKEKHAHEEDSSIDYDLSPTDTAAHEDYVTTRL
Assay [6] shares this target. Put plainly: inhibitors of mouse TRPC4 channel, confirmation, cell-based, second round, Fluo4, HEK293 TRPC4beta/mu-opioid, 1 µM (AID 2637). Conditions: Fluo4 calcium flux, DAMGO, at 1 µM; hits give high values.
The target is the same in assay [7]. Put plainly: mouse TRPC4 channel activators, dose response, cell-based, HEK293 TRPC4/mu-opioid, Fluo-4 calcium (AID 434937;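 active = primary screen activator hit with a dose response curve and TRPC4 channel activation at any tested dose; inactive = no activation, no dose response, or not a primary hit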).
Assay [8] shares this target. Description: TRPC4 positive allosteric modulators, dose response, cell-based, HEK293 TRPC4/mu-opioid, Fluo-4 calcium, EC20 DAMGO (AID 434941;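 active = earlier screen potentiator hit that boosts the TRPC4 ion channel at some dose, with a dose response; inactive = no potentiation, no dose response, or not a prior hit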;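 note: calcium entry triggered by an EC20 dose of DAMGO at the co-expressed mu-opioid receptor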).
Assay [9] shares this target. Put plainly: mouse TRPC4 channel inhibitors, dose response, cell-based, HEK293 TRPC4/mu-opioid, Fluo-4 calcium (AID 434942;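 active = primary screen inhibitor hit that blocks the TRPC4 channel at some tested dose, yielding a dose curve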).
Assay [10] addresses Short transient receptor potential channel 6 (Mus musculus) (UniProt Q61143). Put plainly: inhibition of mouse TRPC6 channel, confirmation, selectivity assay for TRPC4 inhibitor project, cell-based, HEK293, membrane potential dye, duplicate (AID 434948;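 active = active in primary screen and both duplicates, each dropping signal beyond three positive-control SD with fluorescence still positive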). Conditions: HEK293 TRPC6, membrane potential dye fluorescence, at 10 µM, stimulated with maximal-effect acetylcholine; hits give high values.

Assay [11] shares this target. Description: activation of mouse TRPC6 channel, confirmation, selectivity assay for TRPC4 activator project, cell-based, HEK293, membrane potential dye, duplicate (AID 434950;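 active = membrane potential signal rise above negative control mean plus 3 SD in both duplicates, also active in the earlier TRPC4 screen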). Particulars: HEK293 TRPC6, membrane potential fluorescence, at 10 µM; hits give high values.
Assay [12] has the same target. Put plainly: TRPC6 potentiation by TRPC4 potentiator hits, confirmation, selectivity assay for TRPC4 potentiator project, HEK293 cells, membrane potential dye, duplicate (AID 434952;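 active = compound raising the membrane signal above positive-control mean plus 3 SD in both repeats, and a primary screen hit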). Conditions: HEK293 TRPC6, membrane potential dye fluorescence, at 10 µM, maximal acetylcholine added after compound; hits give high values.
The target of assay [13] is Short transient receptor potential channel 4 (Mus musculus) (UniProt Q9QUQ5). Put plainly: calcium flux activators in TRPC4/5HT1a cells, counter-screen for TRPC4 activator project, cell-based, second counter screen, HEK293 TRPC4/5HT1a, Fluo-4 (AID 434977;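 active = calcium signal rise above buffer-control mean plus 5 SD in both duplicates, and also a hit in the primary screen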). Particulars: Fluo-4 calcium flux, at 10 µM; hits give high values.
Assay [14] can be described thus: calcium flux inhibitors in TRPC4/5HT1a cells, confirmation, counter-screen for TRPC4 inhibitor project, cell-based, second counter screen, HEK293 TRPC4/5HT1a, Fluo-4 (AID 434978;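 active = primary screen active whose calcium signal fell more than 3 SD beyond the full-serotonin control mean in both duplicate plates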;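 for outcome: serotonin given first at submaximal then at maximal dose after compound preincubation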). Conditions: Fluo-4 calcium flux, at 10 µM, serotonin added to trigger calcium flux; hits give high values.
Assay [15] has as its system TRPC4 (mouse), co-expressed with 5HT1a in HEK293. Put plainly: calcium flux potentiators in TRPC4/5HT1a cells, confirmation, counter-screen for TRPC4 potentiator project, cell-based, second counter screen, HEK293 TRPC4/5HT1a, Fluo-4 (AID 434979;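 active = signal rise over 3 SD above mean of control wells given weak agonist, in both repeats and first screen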). Conditions: Fluo-4 calcium flux, at 10 µM, serotonin added at its EC20 dose; hits give high values.
Assay [16] can be described thus: calcium flux activation in mu-opioid HEK293 cells, confirmation, counter-screen for TRPC4 activator project, cell-based, HEK293 mu-opioid receptor line (AID 449723;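 active = hit in primary screen, with calcium signal over 5 SD above buffer well mean in both duplicates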;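 note: counter screen cells carry the mu-opioid receptor alone and lack TRPC4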). Conditions: Fluo-4 calcium fluorescence, at 10 µM; hits give high values.
Assay [17] can be described thus: calcium flux enhancement in mu-opioid HEK293 cells, confirmation, counter-screen for TRPC4 allosteric potentiator project, cell-based, HEK293 mu-opioid receptor line (AID 449724;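 active = calcium signal rise more than 3 SD above the low-dose agonist control mean, in both duplicate plates and the primary screen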). Conditions: Fluo-4 calcium flux, at 10 µM, compound added before EC20 DAMGO stimulus; hits give high values.
Assay [18] can be described thus: nonspecific thallium flux increase in parental CHO-K1, confirmation, counter-screen for KCNQ2 potentiator project, cell-based, FluxOR thallium flux, duplicate (AID 2282;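 active = signal rise of at least 3 SD above the untreated control mean, in both duplicate wells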;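 note: counter screen of KCNQ2 potentiator hits so any rise reflects channel-independent effects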). Conditions: parental CHO-K1 cells, FluxOR thallium flux fluorescence; at 10 µM; hits give high values; zero = vehicle mean+3SD, 100% = vehicle-minus-blank window. For orientation: Counterscreens check selectivity or assay interference.

Assay [19] deals with Potassium voltage-gated channel subfamily KQT member 1 (Homo sapiens) (UniProt P51787). Put plainly: human KCNQ1 channel potentiation off-target, confirmation, selectivity assay for KCNQ2 potentiator project, cell-based, CHO, FluxOR thallium flux (AID 2283;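 active = fluorescence ratio rise of at least 3 SD of vehicle wells above their mean, in both replicate wells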;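 note: 0% = vehicle mean plus 3 SD and 100% = vehicle minus unstimulated blank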). Particulars: CHO KCNQ1 stable, FluxOR thallium flux fluorescence; at 10 µM; hits give high values; beyond 3SD, as % of vehicle-control signal.
Sequence of Potassium voltage-gated channel subfamily KQT member 1 (Homo sapiens) (P51787 whole entry, looked up): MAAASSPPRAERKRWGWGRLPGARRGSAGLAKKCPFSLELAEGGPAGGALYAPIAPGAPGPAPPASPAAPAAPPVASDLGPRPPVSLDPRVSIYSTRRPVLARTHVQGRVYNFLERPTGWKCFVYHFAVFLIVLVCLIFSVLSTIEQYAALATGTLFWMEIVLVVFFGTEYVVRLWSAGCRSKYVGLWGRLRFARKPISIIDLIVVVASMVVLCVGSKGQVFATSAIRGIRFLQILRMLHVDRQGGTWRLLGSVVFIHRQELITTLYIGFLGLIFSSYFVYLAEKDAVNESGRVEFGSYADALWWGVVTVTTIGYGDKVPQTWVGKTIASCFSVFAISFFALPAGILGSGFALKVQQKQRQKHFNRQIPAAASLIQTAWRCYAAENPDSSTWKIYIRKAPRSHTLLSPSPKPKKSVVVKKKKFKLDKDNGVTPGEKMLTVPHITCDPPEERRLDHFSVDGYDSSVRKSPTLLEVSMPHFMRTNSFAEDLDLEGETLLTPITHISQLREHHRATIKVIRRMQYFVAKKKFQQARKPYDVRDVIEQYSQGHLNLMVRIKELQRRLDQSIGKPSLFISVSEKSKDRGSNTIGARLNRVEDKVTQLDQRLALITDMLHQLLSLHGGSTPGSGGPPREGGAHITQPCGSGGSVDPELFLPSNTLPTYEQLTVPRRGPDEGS

Assay [20] deals with Potassium voltage-gated channel subfamily KQT member 2 (Rattus norvegicus) (UniProt O88943). Description: rat KCNQ2 channel potentiators, confirmation, cell-based, CHO, FluxOR thallium flux, duplicate (AID 2287;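 active = fluorescence ratio rising 3 SD or more over the vehicle control mean in both replicates, plus primary screen hit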;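 note: peak minus minimum thallium fluorescence divided by baseline after K/Tl stimulus; 0% = vehicle mean plus 3 SD and 100% = vehicle minus unstimulated blank difference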). Conditions: CHO-KCNQ2 cells, FluxOR thallium flux fluorescence; at 10 µM; hits give high values.
In assay [21] the target is Inward rectifier potassium channel 2 (Mus musculus) (UniProt P35561). Description: PubChem AID 2345.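 Note: 0% = vehicle mean plus 3 SD and 100% = vehicle minus no-stimulus blank window.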 Particulars: HEK293 Kir2.1, FluxOR thallium flux fluorescence; at 10 µM; hits give high values.
Sequence of Inward rectifier potassium channel 2 (Mus musculus) (P35561 whole entry, looked up): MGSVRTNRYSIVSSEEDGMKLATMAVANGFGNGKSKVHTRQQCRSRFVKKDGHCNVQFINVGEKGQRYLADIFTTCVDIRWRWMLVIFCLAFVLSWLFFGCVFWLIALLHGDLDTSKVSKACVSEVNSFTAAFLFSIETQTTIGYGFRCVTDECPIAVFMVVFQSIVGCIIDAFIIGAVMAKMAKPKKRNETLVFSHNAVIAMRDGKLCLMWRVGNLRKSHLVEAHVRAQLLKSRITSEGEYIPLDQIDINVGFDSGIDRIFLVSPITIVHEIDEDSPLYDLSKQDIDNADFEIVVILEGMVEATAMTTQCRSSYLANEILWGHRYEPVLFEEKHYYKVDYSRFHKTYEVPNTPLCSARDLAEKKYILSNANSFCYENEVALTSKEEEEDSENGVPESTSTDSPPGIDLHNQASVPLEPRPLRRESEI
Assay [22] deals with Potassium voltage-gated channel subfamily KQT member 2 (Rattus norvegicus) (UniProt O88943). Put plainly: potentiators of retigabine-insensitive KCNQ2 W236L, mechanism study for KCNQ2 potentiator project, cell-based, rat KCNQ2 W236L, CHO, automated patch clamp (AID 2558;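 active = current increase at least 3 SD of the untreated controls above them in both duplicate recordings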). Particulars: at 25 µM; outcome: automated patch clamp current. (In general: In patch-clamp work, channel activity is measured electrically.)

Assay [23] deals with Short transient receptor potential channel 4 (Mus musculus) (UniProt Q9QUQ5). Put plainly: mouse TRPC4 membrane potential modulation by TRPC6 hits, confirmation, selectivity assay for TRPC6 inhibitor project, cell-based, second specificity screen, HEK293 TRPC4/mu-opioid (AID 2776;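 active = compounds whose fluorescence signal differed from control wells by over 3 SD, either direction, in both duplicate plates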). Particulars: HEK293 TRPC4/MOR, membrane potential dye fluorescence, at 10 µM, channel activated by saturating DAMGO dose; hits give high values.

Assay [24] has as its system transient receptor potential cation channel C4 (TRPC4), mouse. Description: mouse TRPC4 modulation by TRPC6 hits, confirmation, selectivity assay for TRPC6 inhibitor project, cell-based, HEK293 TRPC4/mu-opioid, membrane potential dye (AID 2777;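 active = rise or fall in signal beyond 3 SD of buffer-only wells in both replicate plates, either sign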;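 note: integrated kinetic ratio of fluorescence range over baseline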). Particulars: membrane potential fluorescence, at 10 µM.
A short description of assay [25]: nonspecific membrane potential effects, parental HEK293, confirmation, counter-screen for TRPC6 inhibitor project, cell-based, second counter screen (AID 2779;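 active = membrane potential signal moving either way by over 3 SD of the maximum-effect control, in both duplicate plates, meaning non-specific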). Conditions: parental HEK293 membrane potential dye fluorescence; at 10 µM; maximal acetylcholine challenge after compound addition.
Assay [26] can be described thus: membrane potential modulation in parental HEK293, confirmation, counter-screen for TRPC6 inhibitor project, cell-based (AID 2780;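 active = membrane potential signal shifting up or down by more than 3 SD of buffer-only wells, on both duplicate plates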;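 note: plate controls were buffer EC0 wells for no effect and acetylcholine ECmax wells for full effect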). Conditions: parental HEK293 membrane potential dye fluorescence; at 10 µM.
Assay [27] concerns the target Short transient receptor potential channel 6 (Mus musculus) (UniProt Q61143). Description: mouse TRPC6 channel inhibitors, confirmation, HEK293 cells, membrane potential dye, duplicate (AID 488960;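 active = fluorescence ratio falls more than 5 SD below the full-stimulation control mean, in both duplicate runs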;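 note: integrated fluorescence ratio of peak minus minimum over baseline after agonist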). Conditions: ACh-evoked depolarization, at 10 µM; hits give high values.
Assay [28] has the same target. Description: mouse TRPC6 channel activators, confirmation, HEK293 cells, membrane potential dye, duplicate (AID 488961;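 active = ratio signal rise beyond 5 SD above unstimulated control wells' mean, seen in both duplicate runs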). Particulars: HEK293-TRPC6 membrane potential dye fluorescence, FDSS, at 10 µM; hits give high values.
Assay [29] can be described thus: thallium flux activation in parental CHO cells, counter-screen for KCNQ1 potentiator project (AID 493006;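 active = duplicate-averaged activation above buffer control mean plus 5 SD of those controls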;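 note: fluorescence ratio of max minus min over baseline after K+ and Tl+ depolarization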). Conditions: parental CHO-K1 cells, FluxOR thallium flux, at 10 µM; hits give high values.
Assay [30] has as its target Potassium voltage-gated channel subfamily KQT member 1 (Homo sapiens) (UniProt P51787). Description: KCNQ1 potassium channel potentiators, confirmation, FluxOR thallium flux, CHO cells, duplicates (AID 493007;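 active = potentiation averaged over duplicate wells exceeding buffer-only control mean by more than 3 SD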;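 note: 0% = buffer-only wells and 100% = R-L3 activator control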). Conditions: KCNQ1 cell line, FluxOR thallium flux fluorescence, at 10 µM; hits give high values, % of reference activator effect, buffer zero.
Assay [31] has as its target Potassium voltage-gated channel subfamily KQT member 2 (Rattus norvegicus) (UniProt O88943). Description: rat KCNQ2 channel potentiation, selectivity assay for KCNQ1 potentiator project, KCNQ2-CHO-K1 cells (AID 493009;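 active = mean duplicate potentiation above the buffer control mean plus 5 SD of buffer wells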;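 note: assay conditions were tuned for KCNQ1 rather than KCNQ2 modulators; signal is max minus min fluorescence divided by baseline after thallium stimulus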). Conditions: FluxOR thallium flux fluorescence, at 10 µM; hits give high values, scaled: buffer 0, activator control 100.
In assay [32] the target is Potassium voltage-gated channel subfamily KQT member 1 (Homo sapiens) (UniProt P51787). Description: KCNQ1 channel current potentiators, confirmation, orthogonal assay for KCNQ1 potentiator project, IonWorks patch clamp, KCNQ1-CHO cells (AID 493184;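 active = current rise at least 3 SD above the untreated control mean in each of two repeat wells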). Particulars: automated patch clamp current, at 10 µM; hits give high values.

Sequence of Short transient receptor potential channel 6 (Mus musculus) (Q61143 whole entry, looked up): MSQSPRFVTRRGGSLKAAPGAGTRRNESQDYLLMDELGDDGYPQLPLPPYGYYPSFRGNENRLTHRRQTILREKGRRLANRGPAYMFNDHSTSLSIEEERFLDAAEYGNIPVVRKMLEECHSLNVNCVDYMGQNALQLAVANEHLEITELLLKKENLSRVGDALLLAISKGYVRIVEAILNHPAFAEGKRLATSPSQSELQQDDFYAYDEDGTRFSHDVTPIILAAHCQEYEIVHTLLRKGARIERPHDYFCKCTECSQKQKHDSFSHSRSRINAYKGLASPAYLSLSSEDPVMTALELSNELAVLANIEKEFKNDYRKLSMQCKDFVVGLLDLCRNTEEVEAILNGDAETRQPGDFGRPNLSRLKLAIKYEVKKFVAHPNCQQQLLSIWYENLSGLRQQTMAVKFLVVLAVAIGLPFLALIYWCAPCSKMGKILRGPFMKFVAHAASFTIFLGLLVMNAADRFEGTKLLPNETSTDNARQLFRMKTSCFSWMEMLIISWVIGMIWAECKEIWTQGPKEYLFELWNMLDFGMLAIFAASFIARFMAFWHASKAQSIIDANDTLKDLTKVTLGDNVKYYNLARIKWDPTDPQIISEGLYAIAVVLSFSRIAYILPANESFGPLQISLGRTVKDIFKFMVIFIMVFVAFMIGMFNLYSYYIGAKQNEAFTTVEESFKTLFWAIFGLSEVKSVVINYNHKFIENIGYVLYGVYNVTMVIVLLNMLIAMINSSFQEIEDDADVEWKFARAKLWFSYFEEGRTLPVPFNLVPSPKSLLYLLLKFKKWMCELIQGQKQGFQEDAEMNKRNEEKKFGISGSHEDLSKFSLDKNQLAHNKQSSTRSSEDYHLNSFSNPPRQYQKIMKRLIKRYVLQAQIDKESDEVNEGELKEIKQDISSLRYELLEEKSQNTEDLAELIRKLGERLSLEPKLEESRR

As to `CCN1CCN(c2ccc(S(=O)(=O)N3CCCCC3)cc2NC(=O)c2cc3ccccc3o2)CC1`, the outcome in assay [1], in assay [2], in [3], in [5], in [6] and in [7] was inactive. Further, the outcome in [8], in assay [9], in [10], in assay [11], in assay [12] and in [13] was inactive. For the same molecule, the result in [14], in assay [16] and in assay [17] was inactive. The potentiation is 27% (active) in assay [4] and 24.6% (active) in [15].

The inhibition is the change of the read-out against control, counted positive when it falls. As to `O=C(NN/C(=N/S(=O)(=O)c1ccc(Cl)cc1)c1ccccc1)c1cccc(Cl)c1`, the result in [1], in assay [2], in [3], in assay [4], in assay [6] and in assay [7] was inactive. Moreover, the outcome in assay [8], in assay [9], in assay [10], in assay [11], in assay [12] and in [13] was inactive. Moreover, the outcome in assay [14], in assay [15], in assay [16] and in assay [17] was inactive. In addition, the inhibition in assay [5] was 70% (active).

Turning to `COc1ccc(CC2(CO)CCN(C/C=C/c3ccccc3OC)CC2)cc1`, the outcome in assay [1], in assay [2], in assay [3], in assay [4], in assay [6] and in assay [7] was inactive. For the same molecule, the result in assay [8], in assay [9], in assay [10], in [11], in assay [12] and in [13] was inactive. The outcome in assay [15], in assay [16] and in assay [17] was inactive. Further, the inhibition in assay [5] is 79% (active); in assay [14] it was 33.5% (active).

In the case of `Oc1c(Cl)cc(Cl)c(Cl)c1Cc1c(O)c(Cl)cc(Cl)c1Cl`, the activity increase over 3SD of controls in assay [18] is 45% (active). The activation over 3SD threshold in assay [19] is -3.6%. The potentiation, less the hit threshold in [20] is 112% (active). Also, in assay [21], the activity over 3SD threshold was -73.8%. Moreover, the outcome in assay [22], in assay [28] and in [32] was inactive. For the same molecule, the results for the inhibition in assay [23] and in assay [27] were 29.5% (active) and 96.7% (active), respectively. In [24], the activity change, negative = inhibition was 4.36% (active). Moreover, in assay [25], the signal change vs control is -19% (active). For the same molecule, in assay [26], the membrane potential signal change was 2.04% (active). Besides, the activation in assay [29] was 414% (active). In addition, the potentiation in assay [30] is 81.5% (active); in assay [31], 480% (active).

`CCc1cc(=O)oc2c(CNCc3ccccc3F)c(O)c(Cl)cc12`: the outcome in assay [1], in [2], in assay [3], in assay [4], in assay [5] and in assay [6] was inactive. For the same molecule, the result in assay [7], in assay [8], in assay [9], in assay [10], in assay [11] and in [12] was inactive. The result in assay [13], in [14], in assay [15], in assay [16] and in assay [17] was inactive.
